TRPML1 inh – blocks the human TRPML1 channel. TRPML1-inducible cells, Ca2+ dye fluorescence, FDSS; active compounds read low; inhibition of EC80 agonist-evoked calcium signal. AID 624415. Q9GZU1. activity change, negative = inhibition, % (test concentration not listed). actives 0.02% (n = 390,000); in the data active = activity change below about -50%; inconclusive = between about -30% and that limit;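 also: stimulus is agonist 54-4 at its EC80 concentration; % is scaled to controls: 0 for no effect and ±100 for the full control effect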
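TRPML1-DL cells, Tet-induced overnight (~16 h, 37 °C) at 1,500 cells/well, were loaded with Ca8 no-wash dye plus quencher for 45-90 min at room temperature. Compounds were pinned during FDSS kinetic reading; agonist 54-4 at EC80 (4 uM final) then added.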
PTHR1 ag – agonists of human PTHR1 parathyroid hormone receptor | actives 0.075% (n = 410,000) | HEK293 GP2 PTHR1 cells, GloSensor cAMP luminescence, 1 h | Potency, µM (series often up to 115 µM), for inactives: at the highest dose activation, usual class: activators; also: potency is read from the fitted curve at half-maximal effect; nearly all actives have a fitted effect of over 55% in size
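HEK-293-derived GP2 cells expressing PTHR1 and a GloSensor cAMP reporter, 3,000/well, plated overnight, given luciferin plus IBMX (each 0.5 mM as added) for 1 h at 37 °C, then compound for 1 h at 37 °C. Luminescence was read after 15 min at room temperature.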
GLP1R cytotox – cytotoxicity in counter-screen for GLP-1R inverse agonists. HEK293 cAMP-luciferase reporter cells, luminescence, 24 h. Potency, µM (series often up to 38.3 µM), for the others: at the highest dose activity change, negative = inhibition, usual class: inhibitors. actives 0.13% (n = 410,000);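 also: loss of luciferase light is scored as toxicity; potency is read from the fitted curve at half-maximal effect; % is scaled to controls: 0 for no effect and ±100 for the full control effect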
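Cells in DMEM/10% Nu serum/1% pen-strep, 1536-well format. Pre-incubated 12 h, dosed with 23 nL compound, incubated a further 24 h. Luciferase detection, 12 min at room temp, luminescence.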
TRHR PAM – allosteric enhancers of human TRH receptor; TRHR cells, fluo-8 calcium fluorescence, EC20 TRH enhancement; actives 0.66% (n = 360,000); P34981; enhancement, % at 2 µM; in the data active = enhancement above about 30%; also: 0% is about no effect
Target sequence (P34981 whole entry, looked up): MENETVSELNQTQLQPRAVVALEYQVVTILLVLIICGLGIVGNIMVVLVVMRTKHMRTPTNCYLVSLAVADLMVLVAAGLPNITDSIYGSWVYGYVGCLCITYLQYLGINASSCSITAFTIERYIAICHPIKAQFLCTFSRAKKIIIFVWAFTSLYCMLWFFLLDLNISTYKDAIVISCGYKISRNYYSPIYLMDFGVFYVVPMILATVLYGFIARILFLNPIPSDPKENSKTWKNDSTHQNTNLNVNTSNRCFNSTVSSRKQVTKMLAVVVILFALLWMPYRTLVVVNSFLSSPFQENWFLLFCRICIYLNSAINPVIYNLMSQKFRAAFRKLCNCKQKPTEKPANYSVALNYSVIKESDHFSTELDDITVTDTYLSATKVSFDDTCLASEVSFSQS
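Enhancer read-out: after compound pinning and an initial kinetic agonist-mode read, an EC20 of TRH (10 nM final) was injected and fluo-8 calcium signal (Ex 480/Em 530) followed at 1 s/cycle for 100 cycles in TRHR-expressing cells.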
TRPML1 ag – human mucolipin-1 channel agonism; TRPML1-expressing cells, Ca2+ dye fluorescence, FDSS; Q9GZU1; activation, % (test concentration not listed); actives 0.12% (n = 410,000); in the data active = activation above about 50%; inconclusive = mostly about 30% to 49%; also: 0% is about no effect
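In this qHTS format, compounds were pin-transferred onto Ca8-dye-loaded TRPML1-DL cells induced with Tet overnight, and intracellular Ca2+ fluorescence was recorded kinetically for 110 s after a 10 s baseline. A subsequent 4uM final 54-4 (EC80) addition followed by a second 110 s read served as the antagonist phase.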
TRHR ag – agonists of human TRH receptor. TRHR cells, calcium flux fluo-8, FDSS agonist mode. activation, % at 2 µM. actives 0.18% (n = 360,000); in the data active = activation above about 30%; also: 0% is about no effect
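TRHR-expressing cells loaded with fluo-8 calcium dye; 23 nL library compound pin-transferred, kinetic FDSS fluorescence (Ex 480/Em 530) recorded about 180 s for agonist-induced calcium release, before a 10 nM TRH EC20 addition for potentiator mode.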
* marks the source's active call; other numbers are inactive results; [ ] = remark or other dose. Compounds with a hit are over-represented: about 0.93% of the library has one in this group of screens. Unless noted, calls follow the shape of the dose curve; as a rule, active = well fitted curve in the direction sought with a large enough effect; inconclusive = small, poorly fitted or top-dose-only effect, or another doubt; inactive = no such curve, though single readings can be large; an effect the other way counts as inactive or inconclusive.

Results for COc1ccc([N+](=O)[O-])cc1C(=O)C(=O)c1ccccc1 ?
TRPML1 inh: 67.1; PTHR1 ag: -30.1%; GLP1R cytotox: 10.7%; TRHR PAM: 32.7*; TRPML1 ag: -0.2; TRHR ag: -0.7

Results for C=C(C)C1CC=C(C)/C(=N/NC(=O)c2ccc(NC(=O)c3cccc(C)c3)cc2)C1 (centres undefined) ?
TRPML1 inh: 4.4; PTHR1 ag: inactive; GLP1R cytotox: -11.5%; TRPML1 ag: -0.2

Results for COc1cc(C(=O)n2nc(C)cc2C)ccc1O ?
TRPML1 inh: 2.8; PTHR1 ag: inactive; GLP1R cytotox: -3.5%; TRHR PAM: 37.8*; TRPML1 ag: -0.3; TRHR ag: 0.4

Results for COc1ccccc1N1CCN(C(=O)c2cc3cc(Br)ccc3oc2=O)CC1 ?
TRPML1 inh: 9.9; PTHR1 ag: -27.3%; GLP1R cytotox: -4.0%; TRHR PAM: -8.1; TRPML1 ag: -0.1; TRHR ag: -0.6

What do the screens show for `O=C(CSc1nnc(-c2cccc(Br)c2)o1)N1CCOCC1`?
TRPML1 inh: -2.1; PTHR1 ag: inactive; GLP1R cytotox: -8.9%; TRHR PAM: 31.2*; TRPML1 ag: -0.2; TRHR ag: -1.1

What do the screens show for `O=C(CCl)Nc1cccc(S(=O)(=O)NC2=NCCCCC2)c1`?
TRPML1 inh: -10.8; PTHR1 ag: inactive; GLP1R cytotox: 11.2µM*; TRPML1 ag: -0.4

Results for COc1cc(OC)c(/C=C/c2c3ccccc3cc[n+]2C)c(OC)c1 ?
TRPML1 ag: -0.4

Results for CCSc1cc(N2CCCC2)nc(-c2cccc(C)c2)n1 ?
TRPML1 inh: -3.6; PTHR1 ag: inactive; GLP1R cytotox: 18.4%; TRHR PAM: 31.3*; TRPML1 ag: 1.3; TRHR ag: -1.4

How did Cc1cnn(-c2cc(N/N=C/c3ccccc3)ncn2)c1 do in these assays?
TRPML1 inh: 26.5; PTHR1 ag: inactive; GLP1R cytotox: 0.8%; TRHR PAM: 4.7; TRPML1 ag: 0.9; TRHR ag: -0.1

How did CCCN1CNc2c(c(=O)[nH]c(=S)n2CCc2cccs2)C1 do in these assays?
TRPML1 ag: -0.3

Results for COc1cccc(CNC(=O)CSc2nc3ccccc3nc2Cc2ccc(C)cc2)c1OC ?
TRPML1 inh: -1.3; PTHR1 ag: -4.2%; GLP1R cytotox: -3.3%; TRHR PAM: 32.8*; TRPML1 ag: 0.5; TRHR ag: 0.2

Results for S=C(NCCCc1cnc[nH]1)NCCCN(Cc1ccc(Cl)cc1)c1ncc(Br)cn1 ?
TRPML1 ag: 1.3

How did COc1ccc(Cl)cc1NC(=O)N1CCN(C2CCCCC2)CC1 do in these assays?
TRPML1 inh: -4.7; PTHR1 ag: 29.0%; GLP1R cytotox: -14.3%; TRHR PAM: 36.2*; TRPML1 ag: -0.3; TRHR ag: 1.0

How did CCOc1ccc(NC(=O)CCC(=O)NNS(=O)(=O)c2ccccc2[N+](=O)[O-])cc1 do in these assays?
TRPML1 inh: -20.4; PTHR1 ag: -38.7%; GLP1R cytotox: -1.4%; TRHR PAM: 4.2; TRPML1 ag: -0.1; TRHR ag: 102.1*

How did COC(=O)c1nnn(CC(=O)NC(=O)Nc2cccc(C)c2C)c1C(=O)OC do in these assays?
TRPML1 inh: 9.8; PTHR1 ag: -93.0%; GLP1R cytotox: -4.3%; TRHR PAM: 0.7; TRPML1 ag: 1.4; TRHR ag: 2.2

How did CCOc1ccccc1C(=O)NCC(=O)N1CCN(Cc2ccc3c(c2)OCO3)CC1 do in these assays?
TRPML1 inh: 1.1; PTHR1 ag: -82.7%; GLP1R cytotox: 1.1%; TRHR PAM: 33.3*; TRPML1 ag: 1.2; TRHR ag: -0.3

Results for Cc1ccc(Cl)cc1N1CCN(CCCNC(=O)Cn2ncc3c([nH]c4ccccc43)c2=O)CC1 ?
TRPML1 inh: -12.9; PTHR1 ag: inactive; GLP1R cytotox: 6.4%; TRHR PAM: 54.2*; TRPML1 ag: 3.5; TRHR ag: 0.1

Screens as filed in PubChem BioAssay.
